# In the library only some 3.6% were active in any assay of this set; here they are far more common.
# Giardia FBPA inh = Giardia lamblia aldolase inhibition; 0.71% of 290,000 active; AID 2451; Potency, µM (top dose mostly 59.6 µM), without a hit: at the highest dose activity, negative = inhibition, most hits filed as inhibitors; A8B2U2; purified Giardia FBPA; further: nearly all actives have a fitted effect of over 55% in size
#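 Giardia FBPA (40 nM reagent) was preincubated 10 min at RT with compound (up to 57.5 uM final), then substrate plus GAPDH/TPI/NAD/arsenate coupling system with diaphorase/resazurin was added; resorufin fluorescence (525/598 nm) was read after 20 min.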
# AmpC no deterg = AmpC beta-lactamase inhibition without detergent | P00811 | AmpC nitrocefin hydrolysis, absorbance 480 nm, 0.0001% Triton | Potency, µM (doses to about 57.1 µM), without a hit: top-dose activity change, negative = inhibition, most hits filed as inhibitors | 0.52% of 330,000 active | AID 485341;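 further: plate controls were no compound for no effect and no enzyme for full effect; nearly all actives have a fitted effect of over 20% in size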
# Target sequence (P00811 whole entry, looked up): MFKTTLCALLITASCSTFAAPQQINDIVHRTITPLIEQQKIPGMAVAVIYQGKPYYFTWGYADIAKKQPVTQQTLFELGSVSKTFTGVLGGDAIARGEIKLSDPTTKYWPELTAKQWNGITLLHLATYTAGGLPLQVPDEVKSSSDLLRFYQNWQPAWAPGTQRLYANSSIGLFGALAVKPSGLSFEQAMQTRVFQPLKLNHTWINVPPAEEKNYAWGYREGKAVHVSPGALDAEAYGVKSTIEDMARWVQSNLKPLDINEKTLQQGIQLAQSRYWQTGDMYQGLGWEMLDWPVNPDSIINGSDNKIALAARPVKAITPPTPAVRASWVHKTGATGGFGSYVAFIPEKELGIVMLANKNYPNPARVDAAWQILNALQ
#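 AmpC (5.3 nM in the dispensed reagent) in 20 mM phosphate pH 7.0 with 0.01% (detergent screen) or 0.0001% Triton X-100 was preincubated with compounds for 15 min at room temperature. Nitrocefin was then added from an 800 uM solution, and hydrolysis was followed at 480 nm.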
# Sm TGR block = S. mansoni TGR enzyme inhibition; purified TGR, DTNB reduction, TNB absorbance 405 nm; Potency, µM (titrated, usually from 114 µM), without a hit: at the highest dose activity change, negative = inhibition, actives largely listed as inhibitors; 3% of 360,000 active; further: nearly all actives have a fitted effect of over 60% in size
#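 Kinetic colorimetric format: TGR-catalysed, NADPH-driven DTNB reduction monitored via TNB absorbance. Enzyme dispensed at 20 nM; compound exposure 15 min at room temperature before reaction start.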
# AmpC detergent = AmpC beta-lactamase inhibition with detergent present; AID 485294; AmpC hydrolysis of nitrocefin, absorbance 480 nm, 0.01% Triton; P00811; Potency, µM (series often up to 114 µM), for inactives: top-dose activity change, negative = inhibition, usual class: inhibitors; 0.041% of 370,000 active;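 further: 0% = no-compound wells and -100% = no-enzyme wells; nearly all actives have a fitted effect of over 25% in size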
#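 20 mM phosphate pH 7.0 + 0.01% (detergent screen) or 0.0001% Triton X-100; 5.3 nM AmpC reagent; cpd preinc 15 min RT; nitrocefin (800 uM stock) to start; A480 q20 s × 4 min; Activity was normalised to no-enzyme and no-compound control wells.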
# Starred values were filed as active, the others as inactive; ? = inconclusive; nt = no result given; [ ] = dose if it differs, or a comment. The call rests on the fitted dose curve; in most records, active means well fitted curve in the direction sought with a large enough effect; inconclusive means small, poorly fitted or top-dose-only effect, or another doubt; inactive means no such curve, though single readings can be large; an effect the other way counts as inactive or inconclusive. Unless noted, on the % scale 0 is the no-effect control and ±100 the full control effect; potency means the concentration at half of the fitted maximal effect.
SMILES,Giardia FBPA inh,AmpC no deterg,Sm TGR block,AmpC detergent
CCOc1cc(CNc2ccc(N(C)C)cc2)cc(Br)c1OCC(=O)NC(C)(C)C,5µM*,?,-31%,3%
C=CCOc1c(Br)cc(CNc2ccc(NC(=O)C(C)C)c(OC)c2)cc1OCC,8.9µM*,76%,-29%,-7%
CC1CCN(S(=O)(=O)c2cc(C(=O)N3CCN(c4ncccn4)CC3)ccc2Br)CC1,0%,124%,5%,-9%
CCc1ccc(NC(=O)N2c3ccccc3Sc3ccccc32)cc1,nt,nt,8%,11%
CCOC(=O)C1CCCN(C(=O)CCCn2nnnc2CN2CCOCC2)C1 (configuration not stated),0%,-8%,40µM*,-11%
CCOc1ccc2c(c1)c(C(C)=O)c(C)n2Cc1ccco1,-12%,-8%,10µM*,-2%
OCCCc1nc2n(n1)C(c1cccs1)C=C(c1ccc(Br)cc1)N2 (configuration not stated),-11%,116%,25µM*,-12%
Cc1cc(=O)n2nc(N(C)CC(=O)NCc3ccc(Cl)cc3)sc2n1,nt,nt,-1%,-6%
CCN(C(=O)c1sc2nc3n(c(=O)c2c1C)CCCCC3)c1ccccc1F,nt,nt,?,-1%
COc1ccc2c(c1)CC[C@@H]1[C@@H]2CC[C@]2(C)[C@@H](C(=O)O)C[C@@H]12,nt,-22%,-6%,-14%
COC(=O)c1nc(NC(=O)C(C)C)n[nH]1,-15%,-17%,18µM*,5%
CC(C)C(=O)NC(Nc1cccc([N+](=O)[O-])c1)C(Cl)(Cl)Cl (configuration not stated),0%,?,nt,-5%
COc1ccccc1N1C(=O)NC(=O)/C(=C/c2ccc3c4c(cccc24)CC3)C1=O,?,-15%,32µM*,-17%
CCC(Sc1nc2ccccc2c2nc(-c3ccccc3)nn12)C(=O)Nc1cccc(OC)c1 (configuration not stated),nt,nt,2%,8%
COc1ccc(-n2nc3cc(N)c(Br)cc3n2)cc1,1%,-29%,4%,?
O=C(CSc1nnc(-c2ccncc2)n1Cc1ccco1)OC1CCCCC1,5%,33%,40µM*,7%
Cc1cccc2c3c([nH]c12)CCN(C)C3,-2%,-3%,8%,1%
O=C1NC(=S)N(Cc2ccco2)C(=O)/C1=C\c1cccs1,16µM*,-60%,3.5µM*,45µM*
O=C(COC(=O)CNC(=O)c1ccccc1)NCCc1ccccc1,5%,7%,-3%,1%
Cc1cc(SCC(=O)N/N=C/c2ccc(O)c(O)c2O)c(C)cc1Br,3.5µM*,18µM*,35µM*,0%
CN(C)C(=O)NC(Nc1cccc([N+](=O)[O-])c1)C(Cl)(Cl)Cl (configuration not stated),0%,-30%,20µM*,6%
Cc1ccc(/C=C/C(=O)OCC(=O)Nc2cccc(S(=O)(=O)N(C)C)c2)o1,1%,-19%,?,?
COc1ccc(CNC(=O)C(c2cccs2)N(Cc2ccco2)C(=O)Cc2cccs2)cc1 (configuration not stated),-4%,-20%,28µM*,-6%
O=C(Nc1ccccc1)c1ccc(NCCN2CCOCC2)c(S(=O)(=O)N2CCOCC2)c1,0%,53%,4%,?
S=C(Nc1ccc(Cl)cc1)Nc1cccc2cnccc12,1.6µM*,-53%,0%,-14%
SMILES,Giardia FBPA inh,AmpC no deterg,Sm TGR block,AmpC detergent
CC(=O)CCc1oc2ccccc2c1-c1ccccc1,9%,-6%,-26%,-1%
COc1cc(Cl)c(C)cc1NC(=O)CCN1C(=O)NC(C)(C)C1=O,nt,-1%,-5%,-13%
CCOC(=O)C1=NN(C(C)=O)C2(CC(=O)N(c3cc(C)cc(C)c3)C2=O)C1 (configuration not stated),11%,2%,-10%,?
CC(=O)c1ccc(Nc2cc(C)nc3nc(Cc4ccc(Cl)cc4)nn23)cc1,nt,nt,-1%,3%
COC(=O)/C(=C\Nc1ccc(Cl)cc1Cl)NC(=O)c1ccc(OC)cc1,0%,45%,2%,-7%
Cc1ccc(S(=O)(=O)/C(C#N)=C/c2c[nH]c3ccccc23)cc1,-4%,18µM*,9%,-4%
CCCCn1c(SCC(=O)NCc2ccco2)nc2ccccc2c1=O,-2%,-26%,-20%,?
O=C(Cc1cccs1)OCC(=O)c1ccco1,3%,-43%,25µM*,-9%

# Screening results as filed in PubChem BioAssay.
